A selection: hits, their analogues and other compounds. The true share with any hit is near 9%.
ALDH1A1 block: qHTS Assay for Inhibitors of Aldehyde Dehydrogenase 1 (ALDH1A1) | Aldehyde dehydrogenase 1A1 (Homo sapiens), P00352 | Purified ALDH1A1, NADH fluorescence, propionaldehyde substrate | Potency, µM (highest dose often 75.3 µM), without a hit: at the highest dose activity, negative = inhibition, usual class: inhibitors | 7.3% of 220,000 active | AID 1030, 2008;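 note: potency is the fitted concentration of half-maximal effect; plate controls were no enzyme wells and a reference inhibitor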
HPGD block: qHTS Assay for Inhibitors of HPGD (15-Hydroxyprostaglandin Dehydrogenase). Potency, µM, for the others: at the top dose activity change, negative = inhibition, usual class: inhibitors. 15-hydroxyprostaglandin dehydrogenase [NAD(+)] (Homo sapiens), P15428. purified HPGD, NADH fluorescence kinetic, PGE2 substrate. 4.3% of 150,000 active; note: potency is the fitted concentration of half-maximal effect
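20 nM HPGD preincubated 15 min at room temperature with compound in 50 mM Tris-HCl pH 8, 0.01% Tween 20. Started with 1 mM NAD+ and 30 uM prostaglandin E2; NADH fluorescence (360/450 nm) read 5 times over 30-s intervals, last minus first.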
IMPase cell inh: qHTS Assay for Identifying the Cell-Membrane Permeable IMPase Inhibitors. CHO-M1 cells, IP1 accumulation, HTRF TR-FRET ratio. 120,000 tested, under 10 active. Inositol monophosphatase 1 (Rattus norvegicus), P97697. inhibition (IP1 accumulation), % at 46.1 µM. AID 901, 2007; active = well fitted curve in the direction sought with a large enough effect in the signal ratio, not every such curve was filed as active; inconclusive = small, poorly fitted or top-dose-only effect, or a change in a side signal; inactive = no such curve, though single readings can be large or run the other way; the % refers to the signal ratio;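 note: cells stimulated with carbachol in lithium chloride buffer; plate controls were DMSO basal wells for no effect and reference inhibitor wells for full effect; higher means more IMPase inhibition seen as more IP1 and lower FRET ratio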
Target sequence (P97697 whole entry, looked up): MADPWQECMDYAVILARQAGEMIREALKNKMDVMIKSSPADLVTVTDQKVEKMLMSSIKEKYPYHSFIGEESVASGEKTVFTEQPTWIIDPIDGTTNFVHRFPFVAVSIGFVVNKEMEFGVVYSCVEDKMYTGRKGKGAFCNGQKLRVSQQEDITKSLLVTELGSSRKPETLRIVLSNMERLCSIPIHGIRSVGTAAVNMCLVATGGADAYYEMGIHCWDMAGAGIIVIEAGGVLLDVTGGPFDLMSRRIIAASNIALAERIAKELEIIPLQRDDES
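Carbachol-driven Gq signalling in CHO-M1 cells (2000/well) generates IP1. Compounds that block IMPase raise IP1 and so reduce the FRET signal from Eu-anti-IP1 and d2-IP1 after a 10 min room-temperature lysis.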
An asterisk follows results filed as active; [ ] = remark or other dose. Unless noted, calls come from the whole dose curve; as a rule, active = well fitted inhibition curve with a large enough effect (not every such curve was filed as active); inconclusive = small, poorly fitted or top-dose-only effect, or another doubt; inactive = no such curve, though single readings can be large or run the other way. Unless noted, % is set by controls: 0 for no effect and ±100 for the full control effect.

`COc1ccc(NC(=O)c2ccc(Br)o2)cc1` gave ALDH1A1 block -2% and HPGD block -19%.
`O=C(CSc1ccc([N+](=O)[O-])cc1)Nc1cccc(S(=O)(=O)Nc2ccccc2F)c1` gave ALDH1A1 block 5µM*.
`Cc1sc2nc(SCC(=O)N(C)C)[nH]c(=O)c2c1C` gave ALDH1A1 block -2%, HPGD block -29% and IMPase cell inh 8.
C=CCOC(=O)C1=C(C)Nc2nnnn2C1c1cc(OC)ccc1OC (stereo not drawn) was read as ALDH1A1 block 4.5µM*, HPGD block 2% and IMPase cell inh 5.
`CC(=O)N[C@@H](Cc1ccc(O)cc1)C(=O)O` gave ALDH1A1 block -1% and HPGD block 1%.
`c1nnc(NCNc2nncs2)s1` gave ALDH1A1 block 6%[13.5 µM] and HPGD block 1%.
For CCOc1ccccc1NC(=O)c1cccc(S(=O)(=O)N(Cc2ccccc2)c2ccccc2OC)c1 the results were ALDH1A1 block 1%, HPGD block -15% and IMPase cell inh -2.
For Cc1cc(Cl)ccc1Oc1ccccc1C(=O)CC#N the results were ALDH1A1 block 10%.
COc1ccc(C)cc1-n1nnnc1SCn1nnc2ccccc2c1=O was read as ALDH1A1 block 18µM*, HPGD block -15% and IMPase cell inh 8.
For O=c1cc(-c2cccc(O)c2O)oc2ccccc12 the results were ALDH1A1 block -3%, HPGD block 16µM* and IMPase cell inh 10.
For CC1(C)CC(=O)C(C2(O)C(=O)N(Cc3ccccc3)c3ccccc32)CO1 (stereo not drawn) the results were ALDH1A1 block 0.032µM*, HPGD block -7% and IMPase cell inh -3.
COCC(=O)N1CCC2(CCCN(C(=O)Nc3cccc(F)c3)C2)CC1 was read as ALDH1A1 block 7% and HPGD block -2%.
CC(=O)c1ccc(NC(=O)C(C)OC(=O)c2ccc(NS(=O)(=O)c3ccc(F)c(F)c3)cc2)cc1 (stereo not drawn) was read as ALDH1A1 block -11% and HPGD block -11%.
`CCn1c(SCC(=O)c2ccc(F)cc2)nnc1-c1ccoc1C` gave ALDH1A1 block 22µM*, HPGD block inconclusive and IMPase cell inh inconclusive.
`COc1ccc(-c2ccc(C(=S)N3CCN(C(C)=O)CC3)o2)cc1` gave ALDH1A1 block 11µM*, HPGD block 11µM* and IMPase cell inh -2.
For CSc1nc(-c2ccccc2)nc(N2CCN(C)CC2)c1C(C)=O the results were ALDH1A1 block -13%, HPGD block -21% and IMPase cell inh -6.
For O=C(CS(=O)Cc1ccccc1Cl)Nc1ccccc1Cl (stereo not drawn) the results were ALDH1A1 block 4%.
`Cn1ccnc1Sc1nnnn1-c1ccccc1` gave ALDH1A1 block -7%, HPGD block -2% and IMPase cell inh -5.
For C=CCNc1nnc(SC2CC(=O)N(c3ccc(OC)cc3)C2=O)s1 (stereo not drawn) the results were ALDH1A1 block 2µM*, HPGD block inconclusive and IMPase cell inh 4.
For Cc1ccc(C)c(NC(=O)c2sc(Cl)nc2C)c1 the results were ALDH1A1 block -9% and HPGD block -13%.
`CCOC(=O)c1ccc[n+](CC(=O)c2ccccc2)c1` gave ALDH1A1 block -9% and HPGD block -4%.
For Cc1ccc(C(=O)Nc2sc(C(=O)N(C)C)c(C)c2C#N)cc1 the results were ALDH1A1 block -15% and HPGD block -14%.
For Cc1cc(NC(=O)C2CCCCC2)ccc1NC(=O)c1ccccc1Cl the results were ALDH1A1 block 7% and HPGD block -10%.
`CCC(C)NC(=O)/C(=C/c1ccco1)c1ccccc1` (stereo not drawn) gave ALDH1A1 block inconclusive, HPGD block 25µM* and IMPase cell inh 3.
Screening COc1ccc(Br)cc1C1CC(=O)N2CN(C)CSC2=C1C#N (stereo not drawn) returned ALDH1A1 block 7.1µM*, HPGD block 13µM* and IMPase cell inh 1.
Screening COc1ccc(C(=O)CCN2CCN(c3ccccc3OC)CC2)cc1 returned ALDH1A1 block 0.14µM*.
For Cc1ccc(NCc2ccccc2OCc2ccccc2F)cc1 the results were ALDH1A1 block 0%, HPGD block -22% and IMPase cell inh 0.
For CSc1nc(O)c(C(c2cccc([N+](=O)[O-])c2)c2c(O)nc(SC)[nH]c2=O)c(=O)[nH]1 the results were ALDH1A1 block -3%.
O=c1c2ccccc2nc(-c2ccc(Cl)c(Cl)c2)n1O was read as ALDH1A1 block 6%, HPGD block -5% and IMPase cell inh -7.
Screening Cc1cccnc1CCNC(=O)CC1C(=O)NCCN1CC1CCCCC1 (stereo not drawn) returned ALDH1A1 block -2%.

Compound activity: PubChem BioAssay, National Center for Advancing Translational Sciences (NCATS)
